Compound activity from PubChem.
This excerpt belongs to a sample that is enriched for hits.
Methyltransferases = Primary Screen for Target Class Profiling of Small Molecule Inhibitors of Methyltransferases. purified enzyme, MTase-Glo SAH luminescence; stronger effect = lower value. calls only at 40 µM. 3.9% of 25,000 active; call rule not given here
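Each enzyme was reacted with SAM and its substrate, with compounds tested once at 40 uM; SAH formed was read by MTase-Glo luminescence.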
MTase-Glo counter = detection enzyme interference, methyltransferase counter-screen; Potency, µM (doses to about 57.3 µM), actives largely listed as inhibitors; 6% of 180 active; MTase-Glo coupled enzymes, SAH conversion luminescence, no MTase; shares compounds with Methyltransferases; active means well fitted inhibition curve with a large enough effect
Of the large screens only hits and unclear results are named; the others gave an inactive call (follow-up assays come after a bar, where shown).

CCCN(CCC)CCCN1C(=O)c2cc3sccc3n2CC1(C)C(=O)NC1CCCCCC1 (stereo unspecified)	none
COc1ccc(OC)c(-c2ccc(NC(=O)c3ccncc3F)cc2)c1	none
COc1ccc(N2C(=O)c3cc4oc(C)cc4n3CC2(C)C(=O)NC2CCCCCC2)cc1Cl (stereo unspecified)	none
O=C(CSc1nnc2n(Cc3ccccc3)c(=O)c3ccccc3n12)NC1CCCCC1	none
CCCn1c(=O)c2ccccc2n2c(=O)n(CC(=O)NC3CCCCC3)nc12	none
COc1cccc(CN2CCCC3(CCN(c4cc(C)nc(N)n4)C3)C2)c1OC (stereo unspecified)	Methyltransferases active | MTase-Glo counter inactive
CCOC(=O)c1cc2n(n1)CC(C)(C(=O)NCc1ccccc1)N(Cc1cccc(OC)c1OC)C2=O (stereo unspecified)	none
O=C(CCc1nnc2n(Cc3ccccc3)c(=O)c3ccccc3n12)NCCN1CCCC1	none
OC[C@H]1O[C@@H](n2cnc3c(NC4CCCCC4)ncnc32)[C@H](O)[C@@H]1O	none
Cc1cc(C)c(NC(=O)Cn2c(=O)oc3cc(S(=O)(=O)N4CCCC4)ccc32)c(C)c1	none
CC(=O)NC1CCN(Cc2cn(-c3ccc(C)cc3)nc2-c2cccc(C)c2)C1 (stereo unspecified)	none
Cc1ccc(Cn2c(=O)c3ccccc3n3c(CCC(=O)N4CCC(C)CC4)nnc23)cc1	none
Cn1c(=O)c(-c2c(Cl)cccc2Cl)cc2cnc(Nc3ccc(N4CCOCC4)cc3)nc21	none
CCN(CCc1nc2ccc(C)cc2[nH]1)C(=O)c1ccccc1C1CCNC1 (stereo unspecified)	Methyltransferases active | MTase-Glo counter inactive
Cc1ccc(C#N)c(-c2cc(NCc3cccnc3)nc3[nH]ccc23)n1	none
C=CCn1c(=O)c2ccc(C(=O)NC(C)C)cc2n2c(=O)n(CC(=O)NC(C)CC)nc12 (stereo unspecified)	none
O=C(CCc1nnc2n(CCc3ccccc3)c(=O)c3ccccc3n12)NCCCN1CCOCC1	none
COc1cccc(C(=O)Cn2nc3n(C)c(=O)c4ccc(C(=O)NC5CCCC5)cc4n3c2=O)c1	none
Cc1cnc(CCNC(=O)c2cccs2)n1C1CCC1	Methyltransferases active | MTase-Glo counter inactive
CCCNC(=O)c1ccc2c(=O)nc3c(-c4ccc(OC)cc4)n[nH]n3c2c1	none
CCOC(=O)Cc1c(-c2ccccc2)c2cc(Br)ccc2[nH]c1=O	none
COc1ccccc1CNC(=O)CCc1nnc2n(Cc3ccc(Cl)cc3)c(=O)c3ccccc3n12	none
CCC(C)NC(=O)c1ccc2c(=O)n(CC(C)C)c3nn(CC(=O)Nc4ccccc4C)c(=O)n3c2c1 (stereo unspecified)	none
COc1ccc(CCN(C)CCc2ccc(OC)c(OC)c2)cc1OC	none
COc1ccc(CNC(=O)c2cc3n(n2)CC(C)(C(=O)NC2CCCC2)N(C)C3=O)cc1OC (stereo unspecified)	none
CCN(CC)CCCN1C(=O)c2ccc(-c3ccco3)n2CC1(C)C(=O)NC1CCCCCCC1 (stereo unspecified)	none
CCCCCNC(=O)c1ccc2c(=O)nc3c(-c4cccc(F)c4)n[nH]n3c2c1	none
CCNc1nccc(N2CCC(CC(=O)N3CCN(c4ccccc4F)CC3)CC2)n1	Methyltransferases active | MTase-Glo counter inactive
CCCCN1C(=O)c2cc(C(=O)NCCC)nn2CC1(C)C(=O)NC1CCCC1 (stereo unspecified)	none
O=C(CCc1nnc2n(Cc3ccccc3)c(=O)c3ccccc3n12)N1CCN(C2CCCCC2)CC1	none
O=C(CCCc1nnc2n3nc(-c4ccccc4)nc3c3ccccc3n12)N1CCN(Cc2ccccc2)CC1	none
Cc1cnc(C2CC2)n1C1CCCN(Cc2ccccc2)C1 (stereo unspecified)	Methyltransferases active | MTase-Glo counter inactive
O=S(=O)(c1ccccc1)N1CCC(Cc2ccc(CN3CCOCC3)cc2)CC1	none
COC(=O)[C@@H]1Cc2ncn(Cc3ccc(Cl)cc3)c2CN1CCCc1ccccc1	Methyltransferases active | MTase-Glo counter 11.1µM
Cc1cccc(N2CCN(CC(=O)Nc3ccc4[nH]c(=O)[nH]c4c3)CC2C)c1 (stereo unspecified)	none
CC1CCN(S(=O)(=O)c2ccc3c(ccn3CC(=O)NC(C)c3ccccc3)c2)CC1 (stereo unspecified)	none
CCCC1=Nc2cc(C(=O)NCCCN3CCCCC3CC)ccc2Sc2ccc(C)cc21 (stereo unspecified)	Methyltransferases active | MTase-Glo counter inactive
CSc1ccc(CCNC(=O)c2cc3n(n2)CCCN(Cc2ccc(Cl)cc2)C3=O)cc1	none
FC(F)(F)c1cccc(-c2nccn3c(C4CN(Cc5ccc6cn[nH]c6c5)C4)ncc23)c1	Methyltransferases active | MTase-Glo counter inactive
COc1ccc2nc([C@H]3CCN(C4CCCCC4)C3)[nH]c2c1	Methyltransferases active | MTase-Glo counter inactive
CC1CCN(S(=O)(=O)c2ccc3c(ccn3CC(=O)NCc3ccc(OC(C)C)cc3)c2)CC1	none
O=C(CCCc1nc2ccccc2s1)N1CCc2nc3cc(-c4ccccc4)[nH]n3c(=O)c2C1	none
